High-throughput results deposited in PubChem by National Center for Advancing Translational Sciences (NCATS).
Rows were chosen to be rich in hits. Some 2.3% of all compounds tested hit in one or more screens of this group.
TDP43 rescue – rescues yeast growth from TDP-43 toxicity; AID 652104; hit rate 1.8% among 410,000; Potency, µM (top dose mostly 46.1 µM), actives largely listed as activators; TDP-43 expressing yeast growth rescue, BacTiter-Glo, 24 h; note: nearly all actives have a fitted effect of over 50% in size
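In this qHTS, compounds that restore growth of yeast expressing TDP-43 appear as activators. Cells (OD600=0.02, galactose medium, raffinose-pregrown) are incubated with compound 24 hr at 30 deg C and growth is quantified by BacTiter-Glo.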
FUS yeast rescue – rescues growth of FUS-expressing yeast; S. cerevisiae FUS-expressing, growth rescue, OD600, 24 h; Potency, µM (highest dose often 76.6 µM), most hits filed as activators; hit rate 0.24% among 390,000; note: nearly all actives have a fitted effect of over 55% in size
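Compound concentration series was pinned onto galactose-induced FUS-expressing yeast seeded at OD 0.005. Plates sat 24hr at 30C; absorbance at 600 nm gave growth. DMSO served as background control.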
Abeta yeast res – restores growth of yeast expressing A-beta42 peptide. yeast expressing A-beta42, growth rescue, OD600, 48 h; response scale: 0% DMSO, 100% iron-clioquinol control. Potency, µM (highest dose often 46.1 µM), most hits filed as activators. hit rate 0.063% among 410,000; note: nearly all actives have a fitted effect of over 55% in size
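Yeast growth medium received pinned compounds, then yeast cells expressing toxic A-beta were added; plates incubated at 30 C for 48 hr. Growth read as absorbance at 600 nm, normalized to DMSO and equimolar FeCl3 plus clioquinol controls.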
pAkt inh – Akt phosphorylation inhibition. Neuro2A IGF-stimulated pAkt S473 HTRF, 20 min; stronger effect = lower value. activity change, % for hits at 50 µM. hit rate 0.32% among 360,000; in the data active = activity change below about -80%; inconclusive = mostly about -51% to -80%
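Single-point screen (50 µM final compound) in Neuro2A cells stimulated 20 min with 6 nM IGF at 37 deg C. After lysis, Ser473-phosphorylated Akt read by HTRF (ex 330 nm, em 615/665 nm) as the 665/615 ratio.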
aSyn yeast inh – rescues yeast growth from alpha-synuclein toxicity | Yeast expressing alpha-synuclein, growth rescue, BacTiter-Glo, 24 h | Potency, µM (top dose mostly 46.1 µM), usual class: activators | hit rate 0.14% among 370,000; note: nearly all actives have a fitted effect of over 65% in size
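Rescue of yeast growth: cells expressing toxic alpha-synuclein, induced in galactose at OD600 0.02, incubated with compound 24 h at 30 C. ATP luminescence quantified growth; inhibitors of toxicity appear as activators.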
Large screens that a line does not name were inactive. Unless noted, calls come from the whole dose curve; as a rule, active = well fitted curve in the direction sought with a large enough effect; inconclusive = small, poorly fitted or top-dose-only effect, or another doubt; inactive = no such curve, though single readings can be large; an effect the other way counts as inactive or inconclusive.

CCn1cc(C(=O)NCCc2ccc(Cl)cc2)c(=O)c2cc(S(=O)(=O)N(C)C3CCCCC3)ccc21	none (no result: pAkt inh, aSyn yeast inh)
Cc1cc(OCCn2c(C3CC(=O)N(Cc4ccc(F)cc4)C3)nc3ccccc32)ccc1Cl (centres undefined)	none (no result: pAkt inh, aSyn yeast inh)
CCn1nc(-c2ccccc2C)nc2c(=O)n(C)c(=O)nc1-2	none (no result: TDP43 rescue, FUS yeast rescue, Abeta yeast res, pAkt inh)
Cn1c(=O)c2c(nc(CN3CCc4ccccc4C3)n2Cc2cccc(Cl)c2)n(C)c1=O	TDP43 rescue 20µM, FUS yeast rescue inconclusive
COC(=O)c1ccc2c(c1O)C(=O)c1ccccc1C2=O	TDP43 rescue 7.9µM
CC1=C(C(=O)N(C(C)C)C(C)C)CC(CC(=O)NCC2CCCCC2)C(=O)N1Cc1ccc(C(C)(C)C)cc1 (centres undefined)	TDP43 rescue 37µM, FUS yeast rescue inconclusive (no result: Abeta yeast res, pAkt inh, aSyn yeast inh)
CCc1ccc(NC(=S)N(Cc2ccccc2)Cc2ccccn2)cc1	TDP43 rescue inconclusive, Abeta yeast res 13µM
CCOc1ccc(NC2=C(OC)C(=O)c3ccccc3C2=O)cc1	TDP43 rescue 18µM
O=C(CSc1nnc(-c2ccco2)c(-c2ccco2)n1)Nc1ccccc1	FUS yeast rescue 22µM
COc1ccc(N(Cc2cccs2)C(=O)COc2ccc([N+](=O)[O-])cc2)cc1	none (no result: pAkt inh, aSyn yeast inh)
CC(C)c1nc(SCC(=O)N2CCCC2)c2c(=O)n(C)c(=O)n(C)c2n1	aSyn yeast inh 3.5µM
Cn1c(=O)c2nc(-c3ccccc3)oc2c2ccccc21	TDP43 rescue 10µM, aSyn yeast inh inconclusive
O=C1c2ccccc2C(=O)c2c1cccc2N1CCCC1	TDP43 rescue 14.1µM (no result: FUS yeast rescue)
CCOC(=O)c1cc(-c2ccc(OC)cc2)n(CCC(=O)NC2CCC(C)CC2)c1C (centres undefined)	none (no result: pAkt inh, aSyn yeast inh)
COCC(=O)N1c2nc(-c3ccco3)nn2C2(CCCCC2)[C@@H]2CCCC[C@@H]21	none (no result: pAkt inh, aSyn yeast inh)
CCOC(=O)c1c(N)sc2c1CCC1C(=O)N(C3CCCCC3)C(=O)C21 (centres undefined)	FUS yeast rescue 28.2µM
CCOC(=O)CS(=O)(=O)c1nc(-c2ccc(F)cc2)cc(C(F)(F)F)n1	TDP43 rescue 22.4µM
CCOC(=O)C1=C(CS(=O)(=O)c2ccc(C(C)(C)C)cc2)NC(=O)NC1c1cccc(OC)c1 (centres undefined)	none (no result: pAkt inh, aSyn yeast inh)
O=C(CCn1nc(-c2ccccc2)c2ccccc2c1=O)Nc1cccnc1	none
O=C(CN1C(=O)CC(c2ccco2)Sc2ccccc21)Nc1ccccc1F (centres undefined)	TDP43 rescue 32µM
CCCCC(=O)NNC(=S)NC(=O)c1ccc([N+](=O)[O-])cc1	TDP43 rescue 20µM, Abeta yeast res inconclusive, aSyn yeast inh 32µM
CCOC(=O)c1cc(-c2ccc(OC)cc2)n(CCC(=O)NC2CCCCC2)c1C	none (no result: pAkt inh, aSyn yeast inh)
COc1ccc(N2COC3c4cccc5cccc(c45)C32)cc1 (centres undefined)	TDP43 rescue 11µM
COc1ccc(-c2csc(Nc3ccc(C)cn3)n2)cc1	TDP43 rescue 13µM
O=C(CSc1nc(=O)n(Cc2ccccn2)c2c1CCC2)Nc1cccc(Cl)c1	FUS yeast rescue inconclusive (no result: pAkt inh, aSyn yeast inh)
COc1cccc(/C=C2\SC(=S)N(CCCC(=O)N(CCO)c3ccccc3)C2=O)c1	TDP43 rescue 22µM, FUS yeast rescue inconclusive, aSyn yeast inh inconclusive
Cc1ccc(N(CC(=O)N2CCN(c3cc(C)ccc3C)CC2)S(=O)(=O)c2c(C)nn(C)c2C)cc1	TDP43 rescue 35.5µM, FUS yeast rescue inconclusive (no result: pAkt inh, aSyn yeast inh)
O=C1c2ccccc2C(=O)c2c1ccc(O)c2O	none
CCC(=O)NC(=S)NNC(=O)c1ccc([N+](=O)[O-])cc1	TDP43 rescue inconclusive
O=C(Nc1ccccc1Sc1ccccc1)c1ccc(F)cc1	Abeta yeast res 14.1µM
CCOc1ccc(NC(=O)C2CC(C)=C(C)CC2C(=O)O)cc1 (centres undefined)	pAkt inh -118.5%
CC(C)c1nc(SCC(=O)N2CCCCCC2)c2c(=O)n(C)c(=O)n(C)c2n1	none
CCn1cc(C(=O)OCC(=O)Nc2cccc(Cl)c2C)c(=O)c2ccc(C)nc21	TDP43 rescue inconclusive, Abeta yeast res inconclusive (no result: pAkt inh, aSyn yeast inh)
Cc1cc(=O)[nH]c(SCC(=O)NCc2ccc3c(c2)OCO3)n1	none
COc1ccccc1S(=O)(=O)Cc1ccc(C(=O)N2CCN(c3ccccc3)CC2)o1	FUS yeast rescue inconclusive, pAkt inh -124.0%
Cc1ccc(S(=O)(=O)NCC(c2ccc(N(C)C)cc2)N2CCc3ccccc32)cc1C (centres undefined)	FUS yeast rescue inconclusive (no result: pAkt inh, aSyn yeast inh)
COc1ccc(C(=O)N(Cc2ccco2)Cc2ccco2)cc1	TDP43 rescue inconclusive (no result: pAkt inh, aSyn yeast inh)
Cc1cc(=O)n(Cc2cccc(Br)c2)c2c1c(C)nn2-c1ccccc1	none (no result: pAkt inh, aSyn yeast inh)
Cn1c(=O)c2c(SCC(=O)N3CCCc4ccccc43)nc(CC(C)(C)C)nc2n(C)c1=O	none
CSc1cc(/C=N/O)c(SC)s1	pAkt inh -116.3%
